Each structure is given as a SMILES string. Unmarked numbers belong to inactive results. For some of these results: Results with a measured potency or affinity are listed apart. The source made the active and inactive calls. Unless noted, no rule for the calls is given here.

This passage reports growth inhibition, inhibition and outcome results from PubChem BioAssay.

Assay [1] in a line: antimalarial activity against Dd2 strain (AID 2302;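 active = growth inhibition above 50% at the single 2 µM test dose, taken to imply half-maximal potency below 2 µM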;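 also: 0% = DMSO untreated growth and 100% = chloroquine plus artemisinin killed control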). The settings on record: P. falciparum Dd2 in RBCs, LDH growth readout, 72 h; at 2 µM; active compounds read high.
Assay [2] in a line: HepG2 cytotoxicity, primary screen, cytotoxicity control for P. falciparum antimalarial project, cell-based, ATP luminescence (AID 2303;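 active = inhibition above 50%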;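 also: 0% = DMSO wells and 100% = digitonin-killed cells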). The note with it: HepG2 viability, 24-48 h, at 10 µM, active compounds read high.
The target of assay [3] is L-lactate dehydrogenase (Plasmodium falciparum (isolate CDC / Honduras)) (UniProt Q27743). The assay is described as follows: PfLDH activity inhibition – cell lysate, 3D7 strain, counter-screen for P. falciparum growth inhibition project (AID 2304).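 Also: 0% = vehicle and 100% = reference inhibitor.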 The note with it: P. falciparum 3D7 crude extract, LDH APAD/NBT absorbance; at 2 µM; active compounds read high. (In general: The purpose of a counterscreen is to sort out artefacts and off-target activity.)
Sequence of L-lactate dehydrogenase (Plasmodium falciparum (isolate CDC / Honduras)) (Q27743 whole entry, looked up): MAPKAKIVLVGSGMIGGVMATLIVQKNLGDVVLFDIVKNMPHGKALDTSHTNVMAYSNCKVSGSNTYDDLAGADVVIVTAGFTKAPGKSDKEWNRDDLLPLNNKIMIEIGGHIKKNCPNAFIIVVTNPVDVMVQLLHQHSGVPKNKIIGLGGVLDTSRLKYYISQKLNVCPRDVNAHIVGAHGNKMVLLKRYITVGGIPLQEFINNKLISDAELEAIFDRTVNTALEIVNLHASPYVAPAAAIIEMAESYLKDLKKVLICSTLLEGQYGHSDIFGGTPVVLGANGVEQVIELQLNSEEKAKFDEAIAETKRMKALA

A short description of assay [4]: inhibition of 3D7 malaria parasite growth – strain 3D7 (AID 2306).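 Also: 0% = DMSO wells and 100% = chloroquine plus artemisinin control wells.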 The note with it: P. falciparum 3D7 erythrocytic growth, LDH absorbance, 72 h; at 2 µM; active compounds read high.
The target in assay [5] is Calcium-dependent protein kinase 1 (Plasmodium falciparum (isolate 3D7)) (UniProt P62344). The assay is described as follows: PfCDPK1 kinase inhibitors, biochemical, TCAMS library (AID 1159585; cut-off not given, nearly all actives have IC50 up to about 0.98 µM;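 also: inhibitors leave more ATP so luminescence rises with inhibition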). The settings on record: recombinant PfCDPK1, Kinase-Glo ATP depletion luminescence.
Sequence of Calcium-dependent protein kinase 1 (Plasmodium falciparum (isolate 3D7)) (P62344 whole entry, looked up): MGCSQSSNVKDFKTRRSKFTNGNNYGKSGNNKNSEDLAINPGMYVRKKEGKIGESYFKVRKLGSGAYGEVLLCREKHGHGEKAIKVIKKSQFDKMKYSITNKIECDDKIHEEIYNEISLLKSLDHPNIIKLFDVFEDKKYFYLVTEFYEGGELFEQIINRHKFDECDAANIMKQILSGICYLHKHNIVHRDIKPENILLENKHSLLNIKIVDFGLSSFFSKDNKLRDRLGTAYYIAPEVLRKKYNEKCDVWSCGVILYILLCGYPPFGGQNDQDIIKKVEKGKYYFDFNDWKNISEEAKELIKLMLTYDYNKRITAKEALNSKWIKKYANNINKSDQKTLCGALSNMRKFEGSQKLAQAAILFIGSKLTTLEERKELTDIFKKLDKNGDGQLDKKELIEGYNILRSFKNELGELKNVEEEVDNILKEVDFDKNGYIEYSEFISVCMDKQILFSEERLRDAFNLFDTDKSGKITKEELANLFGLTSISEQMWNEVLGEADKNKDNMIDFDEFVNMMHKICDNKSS
The target in assay [6] is Plasmodium falciparum protein kinase 6 (PK6, PF3D7_1337100) (UniProt Q8IDW1). The assay is described as follows: PfPK6 kinase inhibitors, biochemical, TCAMS library (AID 1159586). The settings on record: recombinant PfPK6, Kinase-Glo ATP depletion luminescence.
Sequence of Plasmodium falciparum protein kinase 6 (PK6, PF3D7_1337100) (Q8IDW1 1-305): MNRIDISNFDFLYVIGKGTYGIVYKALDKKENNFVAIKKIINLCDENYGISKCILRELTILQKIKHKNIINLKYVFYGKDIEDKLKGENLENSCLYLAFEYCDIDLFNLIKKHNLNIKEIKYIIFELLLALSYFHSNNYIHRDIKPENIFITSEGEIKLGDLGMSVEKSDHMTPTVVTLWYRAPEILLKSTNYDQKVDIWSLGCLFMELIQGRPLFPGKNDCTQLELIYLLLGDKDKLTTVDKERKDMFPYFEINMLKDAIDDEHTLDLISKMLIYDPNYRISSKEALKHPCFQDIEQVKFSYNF
Assay [7] addresses Protein kinase 7 (PK7), Plasmodium falciparum 3D7 (PF3D7_0213400) (UniProt Q7YTF7). The assay is described as follows: inhibition of Plasmodium PK7 catalytic activity – biochemical, TCAMS antimalarial set, Kinase-Glo luminescence (AID 1159587). The note with it: recombinant PfPK7, Kinase-Glo ATP depletion luminescence. In general terms: Kinase-Glo reads ATP consumption through a luciferase reaction.

Assay [8] has as its target Calcium-dependent protein kinase 4 (Plasmodium falciparum (isolate 3D7)) (UniProt Q8IBS5). The assay is described as follows: PfCDPK4 kinase inhibitors, biochemical, TCAMS library (AID 1159588; cut-off not given, nearly all actives have IC50 up to about 0.91 µM). The settings on record: recombinant PfCDPK4, Kinase-Glo ATP depletion luminescence.

Sequence of Protein kinase 7 (PK7), Plasmodium falciparum 3D7 (PF3D7_0213400) (Q7YTF7 1-343): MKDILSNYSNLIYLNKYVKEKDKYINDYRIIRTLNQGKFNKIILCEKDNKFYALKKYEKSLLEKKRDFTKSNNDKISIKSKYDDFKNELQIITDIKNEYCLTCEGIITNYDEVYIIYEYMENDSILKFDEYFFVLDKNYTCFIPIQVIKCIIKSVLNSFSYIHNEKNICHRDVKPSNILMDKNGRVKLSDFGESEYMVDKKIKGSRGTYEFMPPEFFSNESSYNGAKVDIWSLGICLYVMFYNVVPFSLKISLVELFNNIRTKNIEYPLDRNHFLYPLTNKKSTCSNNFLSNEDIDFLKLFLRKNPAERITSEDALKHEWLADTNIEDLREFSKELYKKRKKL
Sequence of Calcium-dependent protein kinase 4 (Plasmodium falciparum (isolate 3D7)) (Q8IBS5 whole entry, looked up): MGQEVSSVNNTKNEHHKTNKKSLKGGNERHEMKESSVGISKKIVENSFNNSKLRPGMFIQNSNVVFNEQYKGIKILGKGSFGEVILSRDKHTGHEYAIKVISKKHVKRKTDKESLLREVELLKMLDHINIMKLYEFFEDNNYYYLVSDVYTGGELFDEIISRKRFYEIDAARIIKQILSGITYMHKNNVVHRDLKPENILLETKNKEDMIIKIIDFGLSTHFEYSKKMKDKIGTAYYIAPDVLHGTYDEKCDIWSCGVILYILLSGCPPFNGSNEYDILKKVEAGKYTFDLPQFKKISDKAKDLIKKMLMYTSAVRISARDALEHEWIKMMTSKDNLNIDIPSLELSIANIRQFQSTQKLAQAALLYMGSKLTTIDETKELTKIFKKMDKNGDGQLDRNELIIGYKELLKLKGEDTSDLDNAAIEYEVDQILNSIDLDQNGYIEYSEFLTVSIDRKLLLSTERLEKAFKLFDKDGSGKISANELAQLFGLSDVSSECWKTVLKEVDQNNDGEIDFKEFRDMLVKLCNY

A word on the inhibition: it is the drop in the measured response relative to a control, in per cent. Take `NC1CCCN(Cc2cccc(-c3ccc(-c4nc5ccc(F)cc5[nH]4)cc3)c2)C1` (stereo not given): the growth inhibition is 99% (active) in assay [1] and 101% (active) in assay [4]. Also, the values for the inhibition in assay [2] and in assay [3] were 40% and -3%, respectively. Besides, the outcome in assay [5], in assay [6], in assay [7] and in assay [8] was inactive.
With `CCCCCn1c(Sc2ccc(C#N)c([N+](=O)[O-])c2)nnc1-c1cccs1`, the results for the growth inhibition in assay [1] and in assay [4] were 38% and 91% (active), respectively. The inhibition in assay [2] was 19%; in assay [3] it was -1%. Also, the outcome in assay [5], in assay [6], in assay [7] and in assay [8] was inactive.
With `Cc1nnc2c(NC(=O)NC(C)C)cc3cc(-c4ccc(CN5CCCCC5)cc4)ccc3n12`, the growth inhibition in assay [1] was 8%; in assay [4], 87% (active). For the same molecule, the results for the inhibition in assay [2] and in assay [3] were 70% (active) and 1%, respectively. Also, the outcome in assay [5], in assay [6], in assay [7] and in assay [8] was inactive.
As to `COc1ccccc1OCCN(CC(O)COc1cccc2[nH]c3ccccc3c12)CC(O)COc1cccc2[nH]c3ccccc3c12` (stereo not given), the growth inhibition in assay [1] is 96% (active); in assay [4], 97% (active). Further, the inhibition in assay [2] was 16%; in assay [3], -8%. Also, the outcome in assay [5], in assay [6], in assay [7] and in assay [8] was inactive.
Regarding `COc1ccc2[nH]c3ccccc3c(=O)c2c1`, the growth inhibition was 75% (active) in assay [1] and 87% (active) in assay [4]. Moreover, the results for the inhibition in assay [2] and in assay [3] were 0% and 2%, respectively. The outcome in assay [5], in assay [6], in assay [7] and in assay [8] was inactive.
Consider `O=C(Nc1ccnc(N2CCCN(Cc3cccc(O)c3)CC2)c1)c1ccc(F)cc1`, for which the values for the growth inhibition in assay [1] and in assay [4] were 3% and 90% (active), respectively. Moreover, the inhibition in assay [2] was 12%; in assay [3] it was 4%. Besides, the outcome in assay [5], in assay [6], in assay [7] and in assay [8] was inactive.
Take `COc1ccc(NC(=O)Nc2cccc(-c3ccc(-c4nc5c(C)cccc5[nH]4)s3)c2)cc1`: the growth inhibition in assay [1] was 32%; in assay [4], 101% (active). The inhibition is 23% in assay [2] and 8% in assay [3]. The result in assay [5], in assay [6], in assay [7] and in assay [8] was inactive.
Consider `O=C(Nc1ccc2oc(-c3ccc(Cl)cc3Cl)nc2c1)c1ccc([N+](=O)[O-])o1`, for which the growth inhibition in assay [1] was 78% (active); in assay [4], 95% (active). In addition, the inhibition was 39% in assay [2] and 3% in assay [3]. Besides, the outcome in assay [5], in assay [6], in assay [7] and in assay [8] was inactive.
On to `COC(=O)c1ccc(CCC(C)NCC(O)c2cccc(Cl)c2)cc1` (stereo not given), for which the results for the growth inhibition in assay [1] and in assay [4] were 94% (active) and 100% (active), respectively. The results for the inhibition in assay [2] and in assay [3] were -4% and 1%, respectively. The outcome in assay [5], in assay [6], in assay [7] and in assay [8] was inactive.
As to `O=C(NCCc1cccc(Cl)c1Cl)c1cnc(N2CCN(c3ccncc3)CC2)c(Cl)c1`, the growth inhibition in assay [1] was 99% (active); in assay [4] it was 100% (active). The inhibition in assay [2] was 47%; in assay [3], 0%. In addition, the outcome in assay [5], in assay [6], in assay [7] and in assay [8] was inactive.
As to `N#Cc1cccc(NC(=O)Nc2ccc3c(c2)CCN(C2CCC2)CC3)c1`, the growth inhibition in assay [1] was 26%; in assay [4], 91% (active). Besides, the inhibition is 22% in assay [2] and -3% in assay [3]. Also, the outcome in assay [5], in assay [6], in assay [7] and in assay [8] was inactive.
Consider `CC(C)(C)Cn1cc(-c2ccc(C(=O)NCCc3ccc(S(C)(=O)=O)cc3)cc2)c(N)n1` (tested in a mixture with another compound), for which the growth inhibition was 10% in assay [1] and 86% (active) in assay [4]. The inhibition in assay [2] was 7%; in assay [3], -1%. For the same molecule, the outcome in assay [5], in assay [6], in assay [7] and in assay [8] was inactive.
On to `CCn1c(SCC(=O)Nc2cc(C(F)(F)F)ccc2Cl)nc2ccccc2c1=O`, for which the growth inhibition in assay [1] was 95% (active); in assay [4] it was 93% (active). For the same molecule, the inhibition in assay [2] was 8%; in assay [3] it was 3%. Besides, the result in assay [5], in assay [6], in assay [7] and in assay [8] was inactive.
For `O=c1cc(NCCCNCc2cccc(C(F)(F)F)c2Cl)[nH]c2ccccc12`, the growth inhibition is 24% in assay [1] and 94% (active) in assay [4]. Also, the results for the inhibition in assay [2] and in assay [3] were 0% and -2%, respectively. Moreover, the outcome in assay [5], in assay [6], in assay [7] and in assay [8] was inactive.
For `COc1ccc2nccc([C@@H](O)CN3CCC(NC(=O)c4cccc(C(=O)c5ccccc5)c4)CC3)c2c1`, the growth inhibition in assay [1] and in assay [4] was 99% (active) each time. Also, the inhibition in assay [2] is 13%; in assay [3], 2%. Besides, the result in assay [5], in assay [6], in assay [7] and in assay [8] was inactive.
Take `CC(C)CCNC(=O)[C@@H]1[C@H]2C(=O)N(C3CCCCC3)C(=O)[C@H]2[C@H]2C=C[C@@H]3C(c4ccc(C(C)(C)C)cc4)=NO[C@@H]3N21`: the growth inhibition in assay [1] was 48%; in assay [4], 96% (active). Further, the inhibition in assay [2] is -4%; in assay [3] it was -2%. The result in assay [5], in assay [6], in assay [7] and in assay [8] was inactive.
With `Cc1ccnc(NC(c2cccc(OCc3ccccc3)c2)c2ccc3cccnc3c2O)c1` (stereo not given), the growth inhibition is 88% (active) in assay [1] and 95% (active) in assay [4]. The figures for the inhibition in assay [2] and in assay [3] were 26% and -2%, respectively. Also, the outcome in assay [5], in assay [6], in assay [7] and in assay [8] was inactive.
With `CN1CCC(NCc2ccc(-c3ccc(S(=O)(=O)NCc4ccccc4)cc3)cc2)CC1`, the growth inhibition in assay [1] is 51% (active); in assay [4], 99% (active). In addition, the inhibition was 40% in assay [2] and 2% in assay [3]. Besides, the outcome in assay [5], in assay [6], in assay [7] and in assay [8] was inactive.
As to `CCC(=O)Nc1cc(=O)[nH]c2nc(-c3ccc(Cl)cc3)nn12`, the growth inhibition is 62% (active) in assay [1] and 84% (active) in assay [4]. The inhibition in assay [2] was 3%; in assay [3], -11%. Besides, the outcome in assay [5], in assay [6], in assay [7] and in assay [8] was inactive.
As for `Cc1cnc(C(=O)Nc2cccc(-c3ccc(-c4nc5ccc(C(F)(F)F)cc5[nH]4)s3)c2)cn1`, the results for the growth inhibition in assay [1] and in assay [4] were 14% and 86% (active), respectively. Besides, the figures for the inhibition in assay [2] and in assay [3] were 35% and -7%, respectively. Further, the result in assay [5], in assay [6], in assay [7] and in assay [8] was inactive.
